Reference: PubChem BioAssay (NCI)
About 83,000 compounds went through this panel and 20% of them were active in at least one assay; those are over-represented in the sample as a whole.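 A percent growth of 40 corresponds to 60% growth inhibition; 0 means no net growth; -100 means all cells died. Active threshold: below 10.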 Active and inactive are the calls of the source.

Columns and labels:
Assay in all cases: NCI-60 one-dose screen, 48 h (100 = growth as untreated, 0 = no growth, -100 = all killed)
Settings in all cases: 10 µM
SK-MEL-2 melanoma = test system: SK-MEL-2 melanoma
EKVX NSCLC = test system: EKVX NSCLC
SN12C renal = test system: SN12C renal
UO-31 renal = test system: UO-31 renal
TK-10 renal = test system: TK-10 renal
ACHN renal = test system: ACHN renal
CAKI-1 renal = test system: CAKI-1 renal
A498 renal = test system: A498 renal
MOLT-4 leukemia = test system: MOLT-4 leukemia
SR leukemia = test system: SR leukemia
OVCAR-8 ovarian = test system: OVCAR-8 ovarian
OVCAR-5 ovarian = test system: OVCAR-5 ovarian
OVCAR-4 ovarian = test system: OVCAR-4 ovarian
SK-OV-3 ovarian = test system: SK-OV-3 ovarian
IGROV1 ovarian = test system: IGROV1 ovarian
OVCAR-3 ovarian = test system: OVCAR-3 ovarian
HS 578T breast = test system: HS 578T breast
NCI/ADR-RES ovarian = test system: NCI/ADR-RES ovarian
RPMI-8226 leukemia = test system: RPMI-8226 leukemia
CCRF-CEM leukemia = test system: CCRF-CEM leukemia

Measured: growth

Cc1[nH]c2ccccc2c1/C=N/Nc1ncnc2sc3c(c12)CCN(CC(=O)OC(C)(C)C)C3
inactive: SK-MEL-2 melanoma 92.6% | EKVX NSCLC 134% | SN12C renal 85.3% | UO-31 renal 65.5% | TK-10 renal 101% | ACHN renal 54.2% | CAKI-1 renal 47.2% | A498 renal 51.8% | MOLT-4 leukemia 46.5% | SR leukemia 23.4% | OVCAR-8 ovarian 69% | OVCAR-5 ovarian 130% | OVCAR-4 ovarian 104% | SK-OV-3 ovarian 108% | IGROV1 ovarian 79.8% | OVCAR-3 ovarian 83.1% | HS 578T breast 77.7% | NCI/ADR-RES ovarian 66.1%

O=C(O)c1cn(C2CC2)c2cc(N3CCN(C(=O)c4cc(-c5ccc(Cl)cc5)nc5ccccc45)CC3)c(F)cc2c1=O
inactive: SK-MEL-2 melanoma 101% | EKVX NSCLC 85.5% | SN12C renal 90.9% | UO-31 renal 35.8% | TK-10 renal 113% | ACHN renal 87.3% | CAKI-1 renal 60.2% | A498 renal 74.2% | MOLT-4 leukemia 82.1% | RPMI-8226 leukemia 81.8% | OVCAR-8 ovarian 89.9% | OVCAR-5 ovarian 98.2% | OVCAR-4 ovarian 98.6% | SK-OV-3 ovarian 77.9% | IGROV1 ovarian 51.4% | OVCAR-3 ovarian 100% | HS 578T breast 94% | NCI/ADR-RES ovarian 98.9%

C=CCn1c(SCC(=O)Nc2ccc(C(=O)/C=C/c3ccc(Cl)cc3)cc2)nnc1-c1cc(-c2ccccc2)nc2ccccc12
inactive: SK-MEL-2 melanoma 97.2% | EKVX NSCLC 79.1% | SN12C renal 70.8% | UO-31 renal 35.4% | TK-10 renal 94.8% | ACHN renal 82.3% | CAKI-1 renal 61.7% | A498 renal 81.4% | MOLT-4 leukemia 12.8% | OVCAR-8 ovarian 26.4% | OVCAR-5 ovarian 90.4% | OVCAR-4 ovarian 44.1% | SK-OV-3 ovarian 100% | OVCAR-3 ovarian 63.7% | HS 578T breast 86.3% | NCI/ADR-RES ovarian 78.9%
active: SR leukemia 6.5% | IGROV1 ovarian -62%

CC[C@@H](C(=O)[C@@H](C)[C@@H](O)[C@H](C)[C@@H]1O[C@@H]([C@@H](CC)C(=O)O)CC[C@@H]1C)C1O[C@]2(C=CC(=O)[C@]3(CC[C@@](C)([C@H]4CC[C@](O)(CC)[C@H](C)O4)O3)O2)[C@H](C)C[C@@H]1C (some centres undefined)
inactive: SK-MEL-2 melanoma 40.7% | EKVX NSCLC 38% | SN12C renal 27.6% | UO-31 renal 24.3% | TK-10 renal 57.7% | ACHN renal 31.6% | CAKI-1 renal 27% | MOLT-4 leukemia 40.6% | SR leukemia 31.3% | OVCAR-8 ovarian 44.4% | OVCAR-4 ovarian 47.7% | SK-OV-3 ovarian 69.1% | IGROV1 ovarian 48.4% | OVCAR-3 ovarian 27.2% | HS 578T breast 30.6% | NCI/ADR-RES ovarian 40%
active: A498 renal -11.4% | RPMI-8226 leukemia 4.99%

Clc1ccc(C2=NN=C3C(Cc4ccccc4)=Nc4ccccc4N3C2)cc1
inactive: SK-MEL-2 melanoma 105% | EKVX NSCLC 86% | SN12C renal 83.2% | UO-31 renal 63.1% | TK-10 renal 68.4% | ACHN renal 63.2% | CAKI-1 renal 55.4% | A498 renal 68.5% | MOLT-4 leukemia 61.3% | RPMI-8226 leukemia 49.4% | OVCAR-8 ovarian 75.5% | OVCAR-5 ovarian 90% | SK-OV-3 ovarian 112% | IGROV1 ovarian 83.8% | OVCAR-3 ovarian 65.8% | HS 578T breast 90.1% | NCI/ADR-RES ovarian 74.4%

CC(=O)C1N=NCC1c1ccccc1 (centres undefined)
inactive: SK-MEL-2 melanoma 97.3% | EKVX NSCLC 101% | SN12C renal 88.7% | UO-31 renal 92.3% | TK-10 renal 96.1% | ACHN renal 95.8% | CAKI-1 renal 95.4% | CCRF-CEM leukemia 104% | MOLT-4 leukemia 96.7% | SR leukemia 111% | RPMI-8226 leukemia 110% | OVCAR-8 ovarian 111% | OVCAR-5 ovarian 98.9% | OVCAR-4 ovarian 106% | SK-OV-3 ovarian 103% | OVCAR-3 ovarian 110% | HS 578T breast 90% | NCI/ADR-RES ovarian 104%

COc1cc2nc(SCC(=O)Nc3cc(OC)c(OC)c(OC)c3)n(Cc3ccccc3)c(=O)c2cc1OC
inactive: SK-MEL-2 melanoma 45.4% | EKVX NSCLC 75.5% | SN12C renal 69.1% | UO-31 renal 48.9% | ACHN renal 66.1% | CAKI-1 renal 84.8% | OVCAR-5 ovarian 93.7% | OVCAR-4 ovarian 48.1% | SK-OV-3 ovarian 47.4% | IGROV1 ovarian 75.5% | OVCAR-3 ovarian 69.7% | HS 578T breast 24.9%
active: TK-10 renal -12.5% | A498 renal -8.93% | OVCAR-8 ovarian -4.94%

CCN(CC)c1ccc(/C=C2\SC(=O)C(Nc3nnc(-c4cccnc4SCc4ccccc4)o3)C2=O)cc1 (centres undefined)
active: A498 renal 9.41% | OVCAR-3 ovarian -13.5% | NCI/ADR-RES ovarian -9.88%
inactive: SK-MEL-2 melanoma 33.8% | EKVX NSCLC 55.8% | SN12C renal 61.4% | UO-31 renal 53.7% | TK-10 renal 44.3% | ACHN renal 51.2% | CAKI-1 renal 41.2% | MOLT-4 leukemia 61.9% | RPMI-8226 leukemia 23.4% | OVCAR-8 ovarian 24.2% | OVCAR-5 ovarian 41.4% | OVCAR-4 ovarian 38.6% | SK-OV-3 ovarian 15.6% | IGROV1 ovarian 56.5% | HS 578T breast 26.6%

CC[C@@H](C(=O)[C@H](C)[C@H](O)[C@@H](C)[C@H]1O[C@H]([C@@H](CC)C(=O)N(CC)CC)CC[C@H]1C)C1O[C@]2(C=C[C@@H](O)[C@]3(CC[C@@](C)([C@H]4CC[C@](O)(CC)[C@H](C)O4)O3)O2)[C@H](C)C[C@@H]1C (some centres undefined)
active: SK-MEL-2 melanoma 0.113% | EKVX NSCLC 1.82% | UO-31 renal -5.88% | ACHN renal 5.95% | CAKI-1 renal 8.82% | NCI/ADR-RES ovarian 5.44%
inactive: SN12C renal 17.4% | TK-10 renal 24.3% | A498 renal 13.8% | MOLT-4 leukemia 28.9% | SR leukemia 55.5% | OVCAR-8 ovarian 25.4% | OVCAR-5 ovarian 32% | OVCAR-4 ovarian 28.2% | SK-OV-3 ovarian 20.8% | IGROV1 ovarian 19.8% | OVCAR-3 ovarian 14.3% | HS 578T breast 24.1%

Cc1ccc(C(=O)/C=C/c2ccccc2)s1
inactive: SK-MEL-2 melanoma 102% | EKVX NSCLC 82.3% | SN12C renal 103% | UO-31 renal 77.7% | TK-10 renal 108% | ACHN renal 121% | CAKI-1 renal 92.4% | A498 renal 90.5% | MOLT-4 leukemia 100% | SR leukemia 88.3% | OVCAR-8 ovarian 111% | OVCAR-5 ovarian 110% | OVCAR-4 ovarian 133% | SK-OV-3 ovarian 130% | IGROV1 ovarian 79.4% | OVCAR-3 ovarian 89.6% | HS 578T breast 106% | NCI/ADR-RES ovarian 113%

CC[C@@H](C(=O)[C@H](C)[C@H](O)[C@@H](C)[C@H]1O[C@H]([C@@H](CC)C(=O)O)CC[C@H]1C)C1O[C@]2(C=C[C@@H](O)[C@]3(CC[C@@](C)([C@H]4CC[C@](O)(CC)[C@H](C)O4)O3)O2)[C@H](C)C[C@@H]1C (some centres undefined)
active: A498 renal -69.6% | RPMI-8226 leukemia -7%
inactive: SK-MEL-2 melanoma 13.7% | EKVX NSCLC 31.3% | SN12C renal 11.8% | UO-31 renal 34.5% | TK-10 renal 56.5% | ACHN renal 31.2% | CAKI-1 renal 22.2% | MOLT-4 leukemia 17.3% | OVCAR-8 ovarian 49.1% | OVCAR-5 ovarian 41.9% | OVCAR-4 ovarian 43.4% | SK-OV-3 ovarian 42.5% | IGROV1 ovarian 41.1% | OVCAR-3 ovarian 25.8% | HS 578T breast 21.9%

O=C(CCCSc1nc(-c2ccc(Cl)cc2)cc(-c2ccc(Cl)cc2)n1)NO
inactive: SK-MEL-2 melanoma 20.8% | TK-10 renal 24.3% | OVCAR-8 ovarian 13.7% | OVCAR-5 ovarian 18% | OVCAR-4 ovarian 19.2% | SK-OV-3 ovarian 14.2% | IGROV1 ovarian 24.8%
active: EKVX NSCLC -19.7% | SN12C renal 4.81% | UO-31 renal -34.9% | ACHN renal 2.26% | CAKI-1 renal 2.08% | A498 renal -3% | MOLT-4 leukemia 4.91% | SR leukemia 7.59% | OVCAR-3 ovarian 5.4% | NCI/ADR-RES ovarian -28.7%

CCCCN(CCCC)C(=O)[C@H](CC)[C@@H]1CC[C@@H](C)[C@@H]([C@H](C)[C@@H](O)[C@@H](C)C(=O)[C@H](CC)C2O[C@]3(C=C[C@@H](O)[C@]4(CC[C@@](C)([C@H]5CC[C@](O)(CC)[C@H](C)O5)O4)O3)[C@H](C)C[C@@H]2C)O1 (some centres undefined)
inactive: TK-10 renal 18.6% | MOLT-4 leukemia 11.8% | SR leukemia 27% | OVCAR-8 ovarian 12.5% | OVCAR-5 ovarian 24% | IGROV1 ovarian 20.1% | HS 578T breast 14.5% | NCI/ADR-RES ovarian 25.4%
active: SK-MEL-2 melanoma -12.4% | EKVX NSCLC -8.73% | SN12C renal 3.56% | UO-31 renal -11.7% | ACHN renal 7.05% | CAKI-1 renal -3.74% | A498 renal -14.6% | OVCAR-4 ovarian 9.88% | SK-OV-3 ovarian -8.58% | OVCAR-3 ovarian 4.13%

O=C(Nc1ccc(OS(=O)(=O)c2ccccc2)cc1)C1CCCCC1
inactive: SK-MEL-2 melanoma 88.4% | EKVX NSCLC 84.3% | SN12C renal 96.4% | UO-31 renal 96.7% | TK-10 renal 97.4% | ACHN renal 104% | CAKI-1 renal 93.1% | A498 renal 105% | MOLT-4 leukemia 74% | SR leukemia 47.2% | RPMI-8226 leukemia 76.4% | OVCAR-8 ovarian 94.6% | OVCAR-4 ovarian 102% | SK-OV-3 ovarian 95.6% | IGROV1 ovarian 106% | OVCAR-3 ovarian 95% | HS 578T breast 103% | NCI/ADR-RES ovarian 88.3%

N#Cc1c(-c2ccc(Cl)cc2)n(O)c2ccccc12
inactive: EKVX NSCLC 30.2% | SN12C renal 16.1% | UO-31 renal 11% | TK-10 renal 66.6% | ACHN renal 35.4% | CAKI-1 renal 20.7% | CCRF-CEM leukemia 16.2% | MOLT-4 leukemia 18.1% | OVCAR-8 ovarian 26.1% | OVCAR-5 ovarian 66% | OVCAR-4 ovarian 26.5% | SK-OV-3 ovarian 12.9%
active: SK-MEL-2 melanoma 8.25% | SR leukemia 9.6% | IGROV1 ovarian 4.22% | OVCAR-3 ovarian 4.13% | HS 578T breast -21.6% | NCI/ADR-RES ovarian 2.73%

COc1ccc(C(=O)CC(CC(=O)c2ccc(OC)cc2)c2c(C)nn(-c3ccccc3)c2Cl)cc1
inactive: SK-MEL-2 melanoma 94.3% | EKVX NSCLC 102% | SN12C renal 93.3% | UO-31 renal 72.8% | TK-10 renal 103% | ACHN renal 90.8% | CAKI-1 renal 85.1% | A498 renal 80.8% | OVCAR-5 ovarian 91.8% | OVCAR-4 ovarian 101% | SK-OV-3 ovarian 109% | IGROV1 ovarian 104% | OVCAR-3 ovarian 115% | HS 578T breast 94.4% | NCI/ADR-RES ovarian 95.5%
